TWEAK Fn14 block = inhibitors of TWEAK-Fn14 interaction signaling. actives 2% (n = 360,000). TWEAK-stimulated Fn14 reporter cells, luciferase luminescence, 8 h. inhibition, % at 10 µM; in the data active = inhibition above about 50%
Peg3 prom inh = inhibitors of Peg3 promoter; HeLa PEG-Prom luciferase reporter, luminescence, overnight; inhibition, % at 20 µM; actives 1.7% (n = 360,000); AID 588405;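 active = inhibition of at least 50% at 20 µM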
TRPM1 prom inh = reduces MITF-dependent TRPM1 promoter luciferase signal. SK-MEL-5 TRPM1 promoter luciferase, 24 h. inhibition, % at 12.5 µM. actives 0.83% (n = 330,000);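 active = mean inhibition across replicates of 60% or more, whatever share of single replicates reaches that level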
LMP1 NFkB inh = inhibitors of Epstein-Barr LMP1-induced NF-kappaB reporter. LMP1-induced NF-kappaB luciferase reporter cells, luminescence. inhibition, % at 12.5 µM. actives 0.69% (n = 350,000); in the data active = inhibition above about 41%;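 note: 0% = neutral control wells and 100% = reference inhibitor control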
TROY signal inh = inhibitors of TROY-dependent NF-kB signaling; Q293 LMP1-TROYcd NF-kB luciferase reporter, 4 h; inhibition, % at 10 µM; actives 0.98% (n = 360,000); AID 1347056;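 active = compounds whose plate-normalised and pattern-corrected inhibition of the luciferase reporter signal at the single screening dose is 50% or more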
Shn3 inh set2 = inhibitors of Schnurri-3 3'UTR reporter in osteoblasts; inhibition, % at 12.5 µM; actives 0.52% (n = 360,000); Clone20 osteoblast Shn3 3'UTR firefly luciferase, 24 h;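 active = mean inhibition of at least 75% with every replicate also reaching 75%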;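 note: 0% = median of neutral control wells and 100% = pilot-screen positive control compound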
* hit, by the source's call; x = no result given. Compounds with a hit are over-represented: about 4.1% of the library has one in this group of screens.

SMILES	TWEAK Fn14 block	Peg3 prom inh	TRPM1 prom inh	LMP1 NFkB inh	TROY signal inh	Shn3 inh set2
COC(=O)C1=C(C(=O)OC)[C@@H]2N(Cc3ccccc3)c3ccccc3[C@@]23C[C@@H](C(=O)OC)N(C(=O)c2cc(C)oc2C)C3=N1	33	55*	-1	-2	1	-1
O=[N+]([O-])c1c(Nc2ccccn2)cc(Cl)c2nonc12	20	108*	76*	54*	-1	95*
COc1cccc(OCCCn2cc(/C=C3/C(=N)N4C=C(C)SC4=NC3=O)c3ccccc32)c1	27	35	-10	5	10	23
Cc1ccc(OCCN2CCN(c3ncnc4sc(C)c(C)c34)CC2)cc1	50*	19	38	10	39	84
Cc1ccc(C(=O)OCC(=O)c2cc(C)n(CC3CCCO3)c2C)cc1 (stereo unspecified)	64*	-262	-61	-15	72*	-73
O=C(CCc1ccccc1)NC(c1cccs1)c1cc(Cl)c2cccnc2c1O (stereo unspecified)	9	42	56	54*	8	81
CCOc1ccccc1CNC(=O)Cn1nc(C)c2c(C)n(-c3ccc(C)cc3)nc2c1=O	58*	22	49	23	27	28
COc1ccccc1C(=O)NCC(=O)N1CC=C(c2ccccc2)CC1	-16	-38	-8	14	8	3
CC(CCc1ccccc1)NC(=O)CNC(=O)c1cccs1 (stereo unspecified)	61*	-8	4	-1	5	0
Cc1cnc(C)c(Nc2nc(C(N)Cc3ccccc3)cs2)n1 (stereo unspecified)	-3	-4	x	x	-9	2
COC(=O)c1sc2nc(C)cc(C)c2c1N	-1	-57	0	3	-26	-9
COc1ccc2cc3c(N)nn(C(=O)Cc4ccccc4OC)c3nc2c1	52*	42	27	21	35	4
O=C(Nc1ccc2oc(-c3cccnc3)nc2c1)c1ccc(Br)o1	1	0	10	7	x	0
Cc1nc2ccccn2c1C(=O)/C=C/c1cccc([N+](=O)[O-])c1	94*	102*	71*	32	36	-40
CCc1c(OC(C)=O)c2ccccc2n(C)c1=O	11	13	-8	-13	-38	2
CC(C)Cc1nc(SCC(=O)NCC2CCCO2)c2c(=O)n(C)c(=O)n(C)c2n1 (stereo unspecified)	1	10	4	-5	2	-14
C[C@@H]1CN([C@H](C)CO)C(=O)c2cc(Br)cnc2O[C@H]1CN(C)C(=O)CC1CC1	16	4	x	-1	1	1
Cc1ccnc2c1ccc1ccccc12	-29	-24	-12	6	20	-16
CC(NC(=O)C1CCN(CCOc2ccc(Cl)cc2)CC1)c1cccc2ccccc12 (stereo unspecified)	0	69*	x	x	14	13
Cc1ccc(-n2nnc(-c3nccs3)n2)cc1	94*	48	55	58*	66*	-4
COc1ccc(C2c3ccc(O)cc3Oc3ncn(Cc4ccco4)c(=N)c32)cc1 (stereo unspecified)	-20	7	7	-6	-3	-2
COc1ccc(-c2noc(CCC(=O)N3CCN(c4cccc(Cl)c4)CC3)n2)cc1	45	20	-13	14	40	-1
CC(C)C(CCNC1CCN(C)CC1)c1ccc(Cl)cc1 (stereo unspecified)	1	100*	90*	-23	-15	11
Cc1ccc(-c2nc3cc(N)ccc3o2)c(C)c1	46	-199	2	-6	9	-4
O=c1[nH]c(=O)n(C2C[C@H](O)[C@@H](CO)O2)cc1C(F)(F)F (stereo partly specified)	-5	20	8	35	-3	48
SMILES	TWEAK Fn14 block	Peg3 prom inh	TRPM1 prom inh	LMP1 NFkB inh	TROY signal inh	Shn3 inh set2
O=C(CSc1nc2ccccc2[nH]1)NC1CCCC1	-4	-12	10	3	-6	-36
COc1ccc(CN(C)C(=O)c2ccc(OCC(=O)Nc3cccc(C(F)(F)F)c3)c(OC)c2)cc1	52*	9	x	9	30	50
COC(=O)c1sccc1NC(=O)CSc1ccccc1NS(=O)(=O)c1ccc(Br)cc1	53*	40	3	2	52*	-1
COc1cc(/C=C/CN2CCC(C(=O)NC(c3ccc(F)cc3)c3ccc4ccccc4n3)CC2)ccc1OC(C)=O (stereo unspecified)	-19	91*	x	x	-14	0
COc1ccccc1NS(=O)(=O)c1cc([N+](=O)[O-])ccc1N/N=C/c1c[nH]c2ccccc12	56*	37	8	-11	52*	24
COCCn1c(=NC(=O)c2ccc(S(=O)(=O)N3CCc4ccccc4C3)cc2)sc2cc(S(N)(=O)=O)ccc21	16	26	-5	7	-6	15
Cc1ccc(-c2ccc(=O)n(CCC(=O)NCCN3CCCCC3C)n2)cc1 (stereo unspecified)	87*	-4	-3	-1	x	3
CCOc1ccc(-c2c(C#N)c(N)nc3sc(C(=O)c4ccccc4)c(N)c23)cc1	76*	7	8	8	89*	19
COc1cccc(C(=O)Oc2ccc(/C=N/Nc3ccc(C(=O)O)cc3)cc2OC)c1	60*	-78	13	-7	-5	-26
CN1C(=O)CSc2ccc(NC(=O)N3CCN(c4ccccc4)CC3)cc21	8	18	4	8	-5	-1
Clc1ccc(-c2cn3nc4c(nc3n2)CCCC4)cc1	-1	-91	26	50*	14	14
CN(C)CCCN(C(=O)c1ccc([N+](=O)[O-])s1)c1nc2cc3c(cc2s1)OCCO3	40	-64	67*	-12	-3	20
CC1Oc2ccccc2C=C1/C=N/Nc1ccc(C(=O)O)cc1 (stereo unspecified)	61*	-191	-39	-13	-10	-1
C=C(C)CN(CC)c1ccc(N2C(=O)CCCC2=O)cc1[N+](=O)[O-]	25	3	9	2	8	11
O=C(COc1cccc(NC(=O)c2cccc([N+](=O)[O-])c2)c1)c1ccc(Br)cc1	71*	50*	15	2	39	35
Cc1cnc(=O)[nH]c1SCC(=O)c1ccc(F)cc1	-15	-65	-14	-2	-23	-7
COc1ccc(NC(=O)COC(=O)c2cc(SC)ccc2Cl)c(OC)c1	-10	8	6	7	13	-39
COc1ccccc1NC(=O)/C(=C\c1cccnc1)NC(=O)c1ccc(C)cc1	61*	13	-2	17	4	2
CCc1c(C(=O)N/N=C/c2ccc(C)o2)csc1C	-8	-2	-1	24	-41	-13
O=C(/C=C/c1ccccc1)NC(=S)Nc1ccc2c3c(cccc13)CC2	-29	15	6	10	-3	39
Nn1c(SCC(=O)Nc2ccc3c(c2)OCCO3)nnc1-c1ccccn1	77*	-39	-5	6	7	-5
Cc1cc(=O)[nH]c(N=N/C(=N/Nc2ccc(O)cc2)c2ccccc2)n1	-52	-235	-28	-11	-80	-37
O=C(Nc1cccc2[nH]ncc12)c1ccc(F)cc1	59*	-106	-89	38	15	-21
